HCV inh = qHTS Assay for Inhibitors of Hepatitis C Virus (HCV) | Huh7.5.1 HCVcc-Cre infection, luciferase reporter, 44 h | Potency, µM (highest dose often 41.8 µM), most hits filed as inhibitors | actives 3.4% (n = 340,000) | AID 651820, 2012
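Cells seeded at 1,000/well and cultured 4 h, then compounds added followed by HCVcc-Cre virus (~0.5 moi). After 44 h further culture, luciferase substrate was added, plates held 15 min at room temperature, and luminescence read for 15 sec.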
AmpC inh detg = qHTS Inhibitors of AmpC Beta-Lactamase (assay with detergent). P00811. AmpC hydrolysis of nitrocefin, absorbance 480 nm, 0.01% Triton. Potency, µM (top dose mostly 114 µM), usual class: inhibitors. actives 0.041% (n = 370,000); further: nearly all actives have a fitted effect of over 25% in size
Target sequence (P00811 whole entry, looked up): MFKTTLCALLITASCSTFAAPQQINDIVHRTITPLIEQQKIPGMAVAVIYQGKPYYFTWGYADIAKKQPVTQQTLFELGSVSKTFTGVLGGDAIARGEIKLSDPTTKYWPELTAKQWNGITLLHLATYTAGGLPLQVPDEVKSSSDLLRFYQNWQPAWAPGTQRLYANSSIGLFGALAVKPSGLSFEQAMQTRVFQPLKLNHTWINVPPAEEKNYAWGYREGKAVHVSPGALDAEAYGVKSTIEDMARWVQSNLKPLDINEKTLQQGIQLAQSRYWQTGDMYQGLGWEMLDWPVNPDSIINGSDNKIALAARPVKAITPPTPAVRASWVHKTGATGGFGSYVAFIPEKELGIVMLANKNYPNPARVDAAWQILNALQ
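20 mM phosphate pH 7.0 + 0.01% (detergent screen) or 0.0001% Triton X-100; 5.3 nM AmpC reagent; cpd preinc 15 min RT; nitrocefin (800 uM stock) to start; A480 q20 s × 4 min; Activity was normalised to no-enzyme and no-compound control wells.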
HCMV inh = qHTS Assay for inhibitors of the human cytomegalovirus (HCMV). HFF cells, HCMV-luciferase reporter, 72 h; stronger effect = lower value. activity change, negative = inhibition, % at 57.5 µM. actives 4.5% (n = 410,000). AID 1259415, 2018; in the data active means activity change below about -60%; inconclusive means no clear call, values can overlap the other calls; inactive means above about -39%
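Screen run at 2 compound doses on HFFs infected with reporter HCMV, MOI 1 PFU/cell. Luciferase activity from cell lysates at 72 h post infection gave inhibition relative to buffer-only and Salinomycin wells.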
AmpC inh no detg = qHTS Inhibitors of AmpC Beta-Lactamase (assay without detergent); actives 0.52% (n = 330,000); AmpC nitrocefin hydrolysis, absorbance 480 nm, 0.0001% Triton; Potency, µM (titrated, usually from 57.1 µM), hits mostly inhibitors; P00811; further: nearly all actives have a fitted effect of over 20% in size
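AmpC (5.3 nM in the dispensed reagent) in 20 mM phosphate pH 7.0 with 0.01% (detergent screen) or 0.0001% Triton X-100 was preincubated with compounds for 15 min at room temperature. Nitrocefin was then added from an 800 uM solution, and hydrolysis was followed at 480 nm.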
FMDV inh = High Throughput Screening for Foot and Mouth Disease Virus Antivirals; actives 1.2% (n = 410,000); Potency, µM (highest dose often 57.9 µM), most hits filed as inhibitors; FMDV antiviral cell-based qHTS; AID 1159524, 2015; calls by dose curve; tested in HEK293T cells; further: read-out not given here; nearly all actives have a fitted effect of over 45% in size
Of the large screens only hits and unclear results are named; the others gave an inactive call; ! = not active in a repeat. Hits are enriched below; roughly 7.3% of the tested compounds scored in any of these assays. Unless noted, the call rests on the fitted dose curve; in most records, active means well fitted curve in the direction sought with a large enough effect; inconclusive means small, poorly fitted or top-dose-only effect, or another doubt; inactive means no such curve, though single readings can be large; an effect the other way counts as inactive or inconclusive.

COc1cccc(CC(=O)N(CCC2=CCCCC2)c2c(N)n(Cc3ccccc3)c(=O)[nH]c2=O)c1	none
Cc1cc[n+](CC(=O)c2ccc(NC(=O)c3ccccc3)cc2)c2ccccc12	HCMV inh -97, FMDV inh inconclusive
CCC(C(=O)NCc1ccc(OC)c(OC)c1)n1nc(C)c2c(C)n(-c3ccc(C)cc3)nc2c1=O (stereo not given)	HCMV inh -74, FMDV inh inconclusive (no result: HCV inh, AmpC inh no detg)
CCOc1ccccc1NC(=S)NCCc1ccc(F)cc1	HCV inh inconclusive, AmpC inh detg inconclusive, HCMV inh -64.8
CC(=O)Oc1c(Cl)cc(Cl)cc1/C=C/c1ccc2ccccc2n1	none
CN(CCCNC(=O)c1cccn2c(=O)c3ccccc3nc12)Cc1ccccc1	HCV inh 11µM, FMDV inh inconclusive
Cc1ccc(C(C)NC(=O)Cc2cccs2)c(C)c1 (stereo not given)	none
COc1cc(C(=O)NC2CCN(C)CC2)ccc1Nc1ncc2c(n1)N(C1CCCCC1)CCC(=O)N2C	HCV inh 1.78µM, HCMV inh inconclusive (no result: AmpC inh detg, AmpC inh no detg)
O=C1c2ccccc2C(=O)c2[nH]c(=O)[nH]c21	HCV inh 6.31µM, HCMV inh -98.6
Cc1ccc(Nc2nc3nonc3nc2Nc2cccc(C(F)(F)F)c2)cc1Cl	HCMV inh -100, FMDV inh inconclusive (no result: HCV inh, AmpC inh no detg)
Cc1nonc1CC(=O)NC1CCCc2c1cnn2-c1ccc(F)cc1F (stereo not given)	none
COc1cc(/C=N/NC(=O)c2cccc([N+](=O)[O-])c2)ccc1OCc1ccccc1	HCV inh inconclusive
O=C(Nc1ccc2c(c1)OCO2)C1Cc2c(-c3ccc4c(c3)OCO4)ccnc2O1 (stereo not given)	HCMV inh -61.6 (no result: HCV inh, AmpC inh detg, AmpC inh no detg)
Cc1onc(-c2cccc(Cl)c2Cl)c1C(=O)O/N=C(\N)c1ccc([N+](=O)[O-])o1	HCV inh inconclusive, FMDV inh inconclusive
CCCn1ncc(CN2CCC(C(=O)Nc3cccc(-c4cccc(F)c4)c3)CC2)c1C	HCV inh inconclusive, AmpC inh detg inconclusive, HCMV inh -65
CCOc1ccc(NCc2cccn2-c2nnc(N3CCC(C(=O)NCCc4ccc(OCC)c(OCC)c4)CC3)s2)cc1	HCMV inh -80, FMDV inh inconclusive (no result: HCV inh, AmpC inh no detg)
CCC(C)NC(=O)CCc1c(C)nc2c(c(C)nn2-c2ccc(C)cc2)c1C (stereo not given)	none (no result: HCV inh, AmpC inh no detg)
COc1cccc(-c2nc(CS(=O)(=O)CC(=O)Nc3ccc(C(C)=O)cc3)c(C)o2)c1	HCV inh 11.2µM
CC(C)CCn1c(=O)c(C(=O)Nc2ccccc2S(N)(=O)=O)c(O)c2ccccc21	HCV inh inconclusive, HCMV inh -97
N=c1n(CCN2CCOCC2)c2ccccc2n1CC(O)COc1ccccc1 (stereo not given)	none
C=CCN1C=C(C(=O)OCC)C(=O)CC1	none (no result: HCV inh, AmpC inh detg, AmpC inh no detg, FMDV inh)
COCCCNc1ncnc2sc(C(=O)N3CCCCC3)c(C)c12	none (no result: HCV inh, AmpC inh detg, HCMV inh, AmpC inh no detg)
COc1nc(N=C(N)N)nc2ccc(C)cc12	HCV inh inconclusive, HCMV inh -102.2 (no result: FMDV inh)
Cc1nnc(Nc2ccc(S(N)(=O)=O)cc2)c2ccccc12	AmpC inh detg inconclusive
C/C(=N\NC(=O)c1ccc(CN2CCc3ccccc3C2)cc1)c1ccccc1O	HCV inh 5.6µM, HCMV inh -96, FMDV inh 22µM
COc1ccc(-c2nc(NC(=O)c3n[nH]c(=O)c4ccccc34)sc2C)cc1	HCV inh inconclusive, HCMV inh -60
CCCC(C)(C)C(=O)N1CCC1(C)C(=O)Nc1ccc(OC)c(OC)c1 (stereo not given)	none (no result: HCV inh, AmpC inh detg, AmpC inh no detg)
C[C@@H]1CN([C@@H](C)CO)C(=O)c2cccc(NC(=O)Nc3ccccc3)c2O[C@H]1CN(C)C(=O)Nc1cccc2ccccc12	none (no result: AmpC inh detg)
CC(C)(C)c1ccccc1NC(=O)c1cc(-c2ccncc2)nc2ccccc12	HCV inh 11.2µM (no result: AmpC inh detg)
COC(=O)[C@@]1(Cc2ccc(OC)cc2)[C@H]2c3cc(C(=O)N(C)C)n(C[C@H](O)CO)c3C[C@H]2CN1C(=O)c1ccccc1	none
Cc1ccccc1OCC(O)COc1ccccc1C	HCMV inh -100.1 (no result: AmpC inh detg, AmpC inh no detg)
Cc1c2c(=O)n(-c3nc4ccccc4s3)nc-2cc(O)n1Cc1ccccc1	AmpC inh no detg 15.8µM, FMDV inh 7.08µM (no result: HCMV inh)
CCN(CC)CCN(Cc1cc2ccc(C)c(C)c2[nH]c1=O)C(=S)NCc1ccco1	HCV inh inconclusive, HCMV inh -77
COc1ccccc1CCNC(=O)C1CCN(c2nnc(-n3cccc3CNc3ccc(C)cc3)s2)CC1	FMDV inh inconclusive (no result: HCV inh, AmpC inh no detg)
NC(=O)C1CCN(C(=O)CC2(CC(=O)O)CCCC2)CC1	AmpC inh detg inconclusive
CC(=Nc1ccc(C)cc1)c1sc2ccccc2c1O	HCV inh 13µM, AmpC inh no detg 7.9µM (no result: FMDV inh)
CN(CCCC(=O)Nc1ccc(OC(F)F)cc1)S(=O)(=O)c1ccc(F)cc1	HCV inh 11µM, FMDV inh inconclusive
O=C(CSc1ccccc1)N1CCN(c2ccccn2)CC1	AmpC inh detg inconclusive
COC1CC(OC2CCC3(C)C(CCC4C3CCC3(C)C(C5=CC(=O)OC5)C(OC(C)=O)CC43O)C2)OC(C)C1OC1OC(COC2OC(CO)C(O)C(O)C2O)C(O)C(O)C1O (stereo not given)	none (no result: HCV inh, HCMV inh, FMDV inh)
CCCc1nn2c(=O)cc(COC(=O)c3cccc(NC(=O)c4cccs4)c3)nc2s1	none (no result: HCV inh, AmpC inh no detg)
COc1ccc(CC(N)c2csc(NC(=O)c3ccccc3OC)n2)cc1 (stereo not given)	HCMV inh -81 (no result: HCV inh, AmpC inh detg, AmpC inh no detg)
CCCCNc1c2c3c(cccc3n(C)c1=O)C(=O)c1ccccc1-2	HCV inh inconclusive, FMDV inh 32µM (no result: HCMV inh)
COc1ncc2ncc(=O)n(CCc3ccccc3)c2n1	none (no result: HCV inh, AmpC inh detg, HCMV inh, AmpC inh no detg)
Cn1c(=O)c(NCCc2ccccc2)c2c3c(cccc31)C(=O)c1ccccc1-2	HCV inh inconclusive, AmpC inh no detg inconclusive
Cc1cc(C(=O)Nc2ccccc2-c2nc(CNC(=O)c3cscn3)c(C)o2)c(C)o1	none (no result: HCV inh, AmpC inh detg, HCMV inh, AmpC inh no detg)
CCCCN(C)CCCNC(=O)C1CCN(c2nc3ccc(CC)cc3s2)CC1	HCMV inh -108 (no result: HCV inh, AmpC inh no detg)
Nc1ncnc2sc3c(c12)CCNC3	none
CCN(CC)CCCNC(=O)CSc1c2c(nc3cc(Cl)ccc13)CCCC2	HCV inh 10µM, HCMV inh -107.0!, FMDV inh 31.6µM
COc1ccc(CNC(=O)C(C)n2nc(C)c3c(C)n(-c4ccc(C)cc4)nc3c2=O)cc1 (stereo not given)	HCV inh inconclusive, HCMV inh -68, FMDV inh inconclusive
COc1ccc(CN(C(=O)COc2ccccc2OC)C2CCS(=O)(=O)C2)cc1 (stereo not given)	none (no result: HCV inh, AmpC inh no detg)
Cc1ccc(C(=O)N/N=C\c2ccncc2)s1	none
CCCN(C)C1CN(Cc2cn(Cc3cccc(C(F)(F)F)c3)nn2)S(=O)(=O)C1 (stereo not given)	HCMV inh -100 (no result: HCV inh, AmpC inh detg, AmpC inh no detg)
CC(C)C[C@H]1CNC(=S)N1CC1CCCN1C[C@H](Cc1ccccc1)N1C[C@H](Cc2ccc(O)cc2)N(CC2CCCCCC2)C1=S (stereo not given in full)	HCV inh 6.3µM, HCMV inh -101, FMDV inh inconclusive (no result: AmpC inh detg, AmpC inh no detg)
Cc1ccc(O)c(-c2cc(C(=O)Nc3ccc(S(=O)(=O)N4CC(C)OC(C)C4)cc3)[nH]n2)c1 (stereo not given)	HCV inh 11µM, FMDV inh inconclusive
O=C(Nc1ccccc1)Nc1nnc(SCC(=O)N2CCCCC2)s1	FMDV inh inconclusive (no result: HCV inh, AmpC inh no detg)
